ATG4B inh: ATG4B protease inhibitors, primary screen, biochemical, fluorescence, uHTS | ATG4B cleavage of LC3-PLA2, NBD-HPC fluorescence, 1 h | inhibition, % at 8.33 µM | hit rate 0.51% among 340,000; in the data active means inhibition above about 40%
DAGLB inh: DAGLB lipase inhibitors, primary screen, biochemical, fluorescence, HTS | inhibition, % at 5.17 µM | hit rate 0.059% among 340,000 | HEK293T DAGLB membrane lysate, EnzChek fluorogenic substrate; in the data active means inhibition above about 34%;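 further: 0% = enzyme with vehicle and 100% = wells lacking enzyme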
pPAFAH FP inh: pPAFAH enzyme inhibitors, primary screen, biochemical, fluorescence polarization, human; Platelet-activating factor acetylhydrolase (Homo sapiens), Q13093; recombinant pPAFAH, FP-rhodamine probe fluorescence polarization; inhibition, % at 3.39 µM; hit rate 1.5% among 330,000;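 active means inhibition above the mean inhibition across the screen plus 3 SD, cut at about 25% in these data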;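 further: inhibitors block binding of the rhodamine activity-based probe so polarization drops; 0% = enzyme with DMSO and 100% = wells lacking pPAFAH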
PAFAH2 FP inh: PAFAH2 enzyme inhibitors, primary screen, biochemical, fluorescence polarization, human; Platelet-activating factor acetylhydrolase 2, cytoplasmic (Homo sapiens), Q99487; recombinant PAFAH2, FP-rhodamine activity probe; inhibition, % at 3.39 µM; hit rate 0.99% among 340,000; AID 492956, 2010;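 active means inhibition above the mean over all tested compounds plus 3 SD, cut at about 30% in these data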;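 further: inhibitors block probe labeling of enzyme so polarization drops; 0% = enzyme with DMSO and 100% = wells lacking PAFAH2 protein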
PAFAH1B2 FP inh: PAFAH1B2 enzyme inhibitors, primary screen, biochemical, fluorescence polarization, human; hit rate 1.2% among 340,000; inhibition, % at 3.39 µM; AID 492953, 2010; Platelet-activating factor acetylhydrolase IB subunit alpha2 (Homo sapiens), P68402; recombinant PAFAH1B2, FP-rhodamine activity probe;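 active means inhibition above the mean of all tested compounds plus 3 SD, cut at about 24% in these data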;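 further: 0% = enzyme with DMSO and 100% = wells lacking PAFAH1B2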
Target sequence (P68402 whole entry, looked up): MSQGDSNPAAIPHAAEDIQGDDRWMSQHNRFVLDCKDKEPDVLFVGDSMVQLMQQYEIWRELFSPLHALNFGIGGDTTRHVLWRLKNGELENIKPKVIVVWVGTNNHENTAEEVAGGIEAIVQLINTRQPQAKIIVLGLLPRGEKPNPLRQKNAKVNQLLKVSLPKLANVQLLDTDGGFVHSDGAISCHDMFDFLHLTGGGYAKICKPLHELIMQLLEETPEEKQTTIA
PAFAH1B3 inh: PAFAH1B3 enzyme inhibitors, primary screen, biochemical, fluorescence polarization, human; Platelet-activating factor acetylhydrolase IB subunit alpha1 (Homo sapiens), Q15102; recombinant PAFAH1B3, FP-rhodamine probe; inhibition, % at 3.39 µM; hit rate 0.28% among 340,000;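 active means inhibition above the screen-wide average of all tested compounds plus 3 SD, cut at about 25% in these data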;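 further: 0% = enzyme with DMSO only and 100% = wells lacking PAFAH1B3 protein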
Target sequence (Q15102 whole entry, looked up): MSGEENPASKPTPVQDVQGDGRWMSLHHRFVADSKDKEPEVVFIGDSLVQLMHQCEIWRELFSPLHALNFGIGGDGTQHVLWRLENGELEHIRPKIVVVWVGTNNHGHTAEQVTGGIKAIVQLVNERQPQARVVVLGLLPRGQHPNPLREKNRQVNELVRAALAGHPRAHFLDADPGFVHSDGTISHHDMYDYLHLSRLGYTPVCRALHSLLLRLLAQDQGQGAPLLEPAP
PAFAH2 FP conf: PAFAH2 enzyme inhibitors, confirmation, biochemical, fluorescence polarization, human. inhibition, % at 3.39 µM. shares compounds with PAFAH2 FP inh. recombinant PAFAH2, FP-rhodamine activity probe. AID 493030, 2011. hit rate 65% among 2,300;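 active means mean inhibition over three repeats above a set limit taken from the earlier primary screen, cut at about 30% in these data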;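 further: inhibitor blocks binding of rhodamine activity probe so polarization falls; 0% = enzyme with DMSO and 100% = wells lacking PAFAH2 protein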
* marks the source's active call; other numbers are inactive results; . = not tested or not shown; + = active, no number. Hits are enriched below; roughly 3% of the tested compounds scored in any of these assays.

SMILES	ATG4B inh	DAGLB inh	pPAFAH FP inh	PAFAH2 FP inh	PAFAH1B2 FP inh	PAFAH1B3 inh	PAFAH2 FP conf
CC(C)[C@H](NC(=O)C1CCN(S(=O)(=O)c2ccccc2)CC1)C(=O)NCc1ccncc1	-4	-2	5	-5	0	4	.
O=C(NCc1ccccc1)C(=O)Nc1nc(C23CC4CC(CC(C4)C2)C3)cs1	10	1	3	-1	12	7	.
COc1ccccc1Nc1nc(-c2ccc3c(c2)NC(=O)CO3)cs1	-30	6	21	-2	0	20	.
N#CCC(=O)Nc1ccc(C(=O)OCC(=O)NC2CCCc3ccccc32)cc1 (stereo not drawn)	5	6	2	43*	-6	-3	38*
Cc1ccc2nc(-c3cccs3)oc(=O)c2c1	6	-9	2	54*	-1	11	54*
O=C(COC(=O)c1ccccc1C(=O)N1CCN(c2ccccc2)CC1)Nc1ccccc1	-16	1	5	63*	5	11	60*
O=C(COC(=O)c1ccc(CN2CCCC2=O)cc1)Nc1ccc(F)cc1	-2	-1	8	85*	0	6	86*
O=C(O)COc1ccc(Br)cc1/C=C1/SC(=O)N(CC(=O)N2CCCC2)C1=O	-3	-3	3	0	-2	7	.
O=c1cc(-c2ccccc2)nc2nc(-c3ccco3)[nH]n12	-6	2	6	42*	11	7	7
CCOc1cc(C(=O)OCC(=O)Nc2ccc(F)cc2Cl)ccc1OCC(=O)N1CCOCC1	4	-1	.	76*	3	-2	71*
O=C1C(Cl)=C(N2CCCCC2)C(=O)C(Cl)=C1c1cnc(N2CCCCC2)s1	23	8	.	31*	10	9	10
NS(=O)(=O)c1ccc(Cl)cc1[N+](=O)[O-]	2	2	-1	-4	3	7	.
O=C(CSCc1ccccc1Cl)Nc1ccc(C(=O)O)cc1	-3	-5	2	-3	1	14	.
Cc1nc(SCC(=O)NC(=O)NCc2ccccc2)nc(C)c1C	-19	0	3	2	12	-4	.
O=C1CC(c2ccccc2)(c2ccccc2)c2ccccc21	18	-4	.	4	1	-1	.
COc1ccc(C(=O)NCC2(c3ccccc3)CCOCC2)cc1[N+](=O)[O-]	-4	0	-2	-2	-4	6	.
CC(=O)Nc1ccc(NC(=O)CCNC(=O)c2ccccc2Cl)cc1	2	-11	2	-5	1	10	.
COc1cc(N)c(Cl)cc1C(=O)OCC(=O)N(C)C1CCCCC1	-11	0	3	55*	7	9	30*
CC1CC1C(=O)OCC(=O)Nc1cccc(Br)c1 (stereo not drawn)	-5	0	.	88*	3	1	85*
CCOc1ccc(NS(=O)(=O)c2ccc3c(c2)N(C(C)=O)CC3)cc1	-10	1	6	-10	0	-1	.
Cc1ccc(NC(=O)Cn2nnc(C(=O)NCc3cccs3)c2N)cc1F	-4	2	-6	2	4	6	.
CCn1c(SCC(=O)c2ccc(O)c(O)c2)nnc1-c1ccccc1OC	0	4	29*	42*	5	12	26
CN(C)CCNc1nc2sc3c(c2c(=O)n1CCc1ccccc1)CCCCC3	-4	2	6	8	2	4	.
O=c1c2ccccc2nc2n1CC/C2=C/N1CCN(c2cccc(C(F)(F)F)c2)CC1	2	3	18	33*	23	21	-1
COc1ccc(/C=C2\N=C(c3c(-c4ccccc4)noc3C)OC2=O)cc1OC	1	3	2	34*	1	7	14
SMILES	ATG4B inh	DAGLB inh	pPAFAH FP inh	PAFAH2 FP inh	PAFAH1B2 FP inh	PAFAH1B3 inh	PAFAH2 FP conf
Nc1ccc(C(=O)N/N=C/c2cn(Cc3ccccc3F)c3ccccc23)cc1	-12	1	.	-1	9	8	.
CCOC(=O)C1CCN(C(=O)COC(=O)c2ccc(=O)n(Cc3ccccc3)n2)CC1	-3	0	9	3	1	0	.
CC1(c2ccc(Cl)cc2)NC(=O)N(CC(=O)N2CCN(C(=O)c3cccs3)CC2)C1=O (stereo not drawn)	.	-1	.	.	.	.	.
Cc1onc(-c2ccccc2)c1C(=O)NC(=S)NNC(=O)c1cc(-c2ccc(F)cc2)n[nH]1	-1	10	13	2	3	9	.
COc1ccc(/C=C/C(=O)OCC(=O)NC2CCCCCCC2)cc1	0	0	18	86*	6	10	83*
O=C(O)c1cccc2c1/C(=N/Nc1ccc([N+](=O)[O-])cc1[N+](=O)[O-])c1ccccc1-2	8	0	6	2	11	5	.
CCN(CC)c1ccc(C(=O)OCC(=O)Nc2ccccc2-c2ccccc2)cc1	40	-14	20	77*	-4	5	51*
CCc1ccc(NC(=O)CSc2nc3ccccc3c(=O)n2CCCC(=O)NCCCN2CCOCC2)cc1	-7	-1	3	196*	3	6	2
O=C(CNC(=O)c1ccccc1)NC1(C(=O)NC2CCCCC2)CCCCC1	-7	-1	2	1	3	3	.
CCOC(=O)Cc1cc(=O)n2[nH]c(C)c(-c3ccccc3)c2n1	1	3	16	-3	-1	-5	.
CCn1c(CNC(=O)c2ccco2)nnc1SCC(=O)Nc1ccccc1Cl	0	1	3	7	6	-4	.
NC(=S)n1[nH]c(-c2ccc([N+](=O)[O-])cc2)c(N=Nc2cccc(Cl)c2)c1=O	7	27	.	36*	16	17	25
Cc1ccsc1C(=O)OCC(=O)Nc1ccc(Cl)cn1	-4	-7	19	78*	2	12	48*
O=C(Nc1nnc(-c2ccco2)s1)C1CCCCC1	-3	1	3	3	2	-2	.
O=C(CSc1nc2ccccc2c(=O)n1CC1CCCO1)NCC1CCCO1 (stereo not drawn)	-7	0	-4	8	8	9	.
COc1cccc(/C=C2\SC(=S)N(C(Cc3ccccc3)C(=O)O)C2=O)c1 (stereo not drawn)	14	14	3	33*	5	0	16
CC1(c2ccccc2)NC(=O)N(CC(=O)Nc2ccc(C(N)=O)cc2)C1=O (stereo not drawn)	-9	1	-1	7	-1	-6	.

Source: PubChem
